Screening data deposited in PubChem by National Center for Advancing Translational Sciences (NCATS).
GPT2 inhibitor – inhibitors of human GPT2 alanine aminotransferase; Q8TD30; Recombinant GPT2, coupled pyruvate oxidase/HRP Amplex Red fluorescence; Potency, µM (series often up to 57.7 µM), inactives show at the top dose activity change, negative = inhibition, hits mostly inhibitors; hit rate 0.25% among 100,000; AID 1671188; further: nearly all actives have a fitted effect of over 60% in size
Target sequence (Q8TD30 whole entry, looked up): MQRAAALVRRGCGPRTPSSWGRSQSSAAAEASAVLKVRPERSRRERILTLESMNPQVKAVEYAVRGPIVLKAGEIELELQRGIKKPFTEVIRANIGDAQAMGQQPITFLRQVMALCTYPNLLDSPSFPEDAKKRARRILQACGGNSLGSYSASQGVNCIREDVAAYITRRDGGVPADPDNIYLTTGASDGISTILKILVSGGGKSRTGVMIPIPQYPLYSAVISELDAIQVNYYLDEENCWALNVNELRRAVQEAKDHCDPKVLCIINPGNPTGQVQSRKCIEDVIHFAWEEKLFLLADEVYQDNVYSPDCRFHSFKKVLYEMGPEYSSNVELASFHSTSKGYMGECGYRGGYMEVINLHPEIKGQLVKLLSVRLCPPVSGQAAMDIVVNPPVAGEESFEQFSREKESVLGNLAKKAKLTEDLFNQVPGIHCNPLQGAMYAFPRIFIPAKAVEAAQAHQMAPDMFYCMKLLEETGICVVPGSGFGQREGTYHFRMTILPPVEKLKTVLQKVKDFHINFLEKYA
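Recombinant GPT2 (10ng/uL) with 250uM a-KG and 2mM L-alanine, 30 min at room temperature, in HEPES pH 7.5 buffer. Pyruvate detected by pyruvate oxidase/HRP/Amplex Red fluorescence after 30 min in the dark; AOA (50uM) as positive control.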
NIH3T3 tox – kills NIH 3T3 cells; hit rate 4.3% among 94,000; NIH 3T3 viability, CellTiter-Glo ATP luminescence, 48-72 h; Potency, µM (top dose mostly 96.7 µM), without a hit: top-dose activity change, negative = cytotoxicity, hits mostly inhibitors; AID 1345082; further: nearly all actives have a fitted effect of over 55% in size
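NIH 3T3 cells at 400 cells/well received 23 nL of compound by pintool and were incubated 48 or 72 h at 37 °C. Viability was read as ATP-coupled CellTiter-Glo luminescence.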
FLuc inh – inhibitors of firefly (Photinus pyralis) luciferase | P08659 | purified P. pyralis luciferase, luminescence, biochemical | Potency, µM (doses to about 115 µM), hits mostly inhibitors | hit rate 2.5% among 76,000; further: nearly all actives have a fitted effect of over 65% in size
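Purified P. pyralis luciferase (10nM final) in 50mM Tris acetate pH 7.5, 10mM Mg acetate, 0.01% Tween-20, 0.05% BSA with 10uM D-luciferin and 10uM ATP. Compounds titrated qHTS. Luminescence imaged on CCD.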
NPR1 antag – blocks ANP-stimulated signaling of human Npr1 receptor. P16066. HEK293 hNpr1 GloSensor cGMP, ANP-stimulated luminescence. Potency, µM (top dose mostly 46.3 µM), for the others: top-dose activity change, negative = inhibition, most hits filed as inhibitors. hit rate 1.6% among 76,000; calls by dose curve; further: nearly all actives have a fitted effect of over 60% in size
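Compound pre-incubated 30 min at room temperature on GloSensor-loaded HEK293 cells stably carrying hNpr1 and the pGS-40F cGMP biosensor. Stimulation uses hNppA at 0.1 nM final; luminescence is taken at baseline and 20 min post-agonist.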
HEK293 tox – cytotoxic compounds in HEK 293 cells. HEK 293 viability, ATP luminescence (CellTiter-Glo), 48-72 h. Potency, µM (series often up to 115 µM), without a hit: at the top dose activity change, negative = cytotoxicity, most hits filed as inhibitors. hit rate 6.6% among 94,000. AID 1345083; further: nearly all actives have a fitted effect of over 60% in size
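Luminescence from cellular ATP, measured with CellTiter-Glo, indicates HEK 293 viability. Cells plated at 250 cells/well are treated with compound for 48 or 72 hr at 37 degree Celsius before reagent addition.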
* marks the source's active call; other numbers are inactive results; i = inactive; ? = inconclusive; . = not tested or not shown; [ ] = remark or other dose. Sampled rows, rich in hits. Any-hit rate of the full collection: about 10%. Unless noted, the call rests on the fitted dose curve; in most records, active means well fitted curve in the direction sought with a large enough effect; inconclusive means small, poorly fitted or top-dose-only effect, or another doubt; inactive means no such curve, though single readings can be large; an effect the other way counts as inactive or inconclusive. On the % scale 0 is the no-effect control and ±100 the full control effect; potency means the concentration at half of the fitted maximal effect.

SMILES	GPT2 inhibitor	NIH3T3 tox	FLuc inh	NPR1 antag	HEK293 tox
O=C(Cc1c[nH]c2ncc(-c3cccc(Cl)c3)cc12)NCc1cccnc1	-0.2%[88.5 µM]	?	?	35.5µM*	79.4µM*
O=[S+]([O-])(NC1CCN(c2ccnc3ccnn23)C1)c1cccs1 (stereo not given)	i	?	.	.	70.8µM*
CC(C)Oc1ccccc1CN1C[C@@H](CO)[C@H](c2ccncc2)C1	-2.9%	?	i	-17.2%	39.8µM*
Cc1noc2c(-c3cccc(O)c3)cc(-c3ccccc3)nc12	-3.9%[88.5 µM]	28.2µM*	i	-2.5%[70.6 µM]	50.1µM*
COc1ccc(-c2cc(C[C@H]3CNCC[C@H]3CC(=O)NCc3cccs3)no2)cc1	?	89.1µM*	i	-14.7%[70.6 µM]	56.2µM*
Cc1nc(C)c(C(=O)NCC23CCCC=C2NC(=O)CC3)s1 (stereo not given)	i	-1.7%	i	6.2%	2.4%
NC(=O)[C@@H](Cc1ccccc1)NC(=O)[C@@H]1[C@@H](NC(=O)Nc2ccc(F)cc2F)CCN1C(=O)c1cnccn1	?	-5.2%	i	-1.0%	?
Cc1sc2ccn(CC(C)C)c(=O)c2c1C(=O)N1CCCCC1	i	4.6%	i	-2.9%	28.2µM*
COc1ccc(-c2nc(-c3c(C)noc3C)cc3c2cc(C)n3C)cn1	?	?	i	-12.2%[70.6 µM]	?
CC(C)c1noc(-c2cccn3c(CNC(=O)c4ccccc4Cl)nnc23)n1	-17.1%	1.0%	i	1.1%	i
CNC(=O)c1cnc2c(c1)N(C(=O)Cc1ccc(C(C)C)cc1)CCC2	?	?	i	-14.5%[70.6 µM]	?
Cc1cc(C)cc(-c2ccc(CN3CCCC3C(=O)NC3CCCC3)cc2)c1 (stereo not given)	i	22.4µM*	.	.	28.2µM*
Cc1cc(C)c2[nH]c(C(=O)N3CCN(Cc4ccccc4)C(=O)C3C)c(C)c2c1 (stereo not given)	-2.4%[11.5 µM]	25.1µM*	i	4.9%	35.5µM*
O=C(Nc1ccc2c(c1)OCCO2)C1CC(=O)N(c2n[nH]c3ccccc23)C1 (stereo not given)	2.4%	-4.5%	?	3.5%	-17.6%
Cn1ncc2c(C(=O)NCCc3ccccc3)cc(-c3cccc(F)c3)nc21	.	-29.6%	.	.	?
O=C(c1ccc(F)c(F)c1)N1CCC(n2cc(-c3nc(-c4ccccc4)no3)nn2)C1 (stereo not given)	i	?	?	11.2µM*	39.8µM*
COc1cccc(-c2ccnc3nc(Cc4ccc(F)cc4)nn23)c1	i	?	i	2.8%	?
CCNC(=O)N1C[C@@H](Oc2cccnc2)C[C@@H]1C(=O)NCCOC	i	i	i	8.5%	-7.1%
COc1ccccc1-c1ccc(CN2CCCCC2C(=O)NC2CC2)cc1 (stereo not given)	.	?	.	.	39.8µM*
CC(C)(C)C(=O)N1CCC(C(=O)N2CCCC(c3nc4ncccc4[nH]3)C2)CC1 (stereo not given)	i	-15.4%	.	.	?
O=C(Nc1cccc(F)c1)C1CCCN(Cc2cccc(-c3cccs3)c2)C1 (stereo not given)	.	?	.	.	31.6µM*
O=C(Cc1c(F)cccc1Cl)N1CCC(c2noc(COc3ccc(F)cc3)n2)CC1	i	?	i	?	89.1µM*
O=C(Cc1csc(-c2ccccc2)n1)N[C@H](c1ccccn1)C1CC(O)C1 (stereo not given in full)	4.9%[11.5 µM]	-21.9%	i	2.2%	-26.6%
Cc1ccc(CNC(=O)c2ccc3c(c2)CN(Cc2cc(F)c(F)c(F)c2)CCO3)cc1	-5.7%	?	i	-1.5%	35.5µM*
CCCS(=O)(=O)N[C@H]1C[C@@H](c2nc(-c3ccc4c(c3)OCO4)no2)N(C)C1	2.8%[88.5 µM]	-25.1%[174 µM]	44.7µM*	1.5%[70.6 µM]	?
SMILES	GPT2 inhibitor	NIH3T3 tox	FLuc inh	NPR1 antag	HEK293 tox
CC(c1ccccc1)N1CCN(c2cccc(CN(C)[S+](C)(=O)[O-])c2F)CC1 (stereo not given)	.	?	.	.	79.4µM*
Cc1ccccc1CCN1CCCC(CN(C)C(=O)c2cc3ccccc3[nH]2)C1 (stereo not given)	4.8%	?	i	?	22.4µM*
Cc1nc(C(=O)N2C[C@@H](COCC3CC3)[C@H](c3ccccn3)C2)co1	3.7%	-16.6%	i	0.2%	-12.2%
CCOC(=O)C1(Cc2cccc(C(F)(F)F)c2)CCN(Cc2cc(C(C)C)n[nH]2)CC1	?	?	i	?	25.1µM*
CS(=O)(=O)N1CC[C@H](c2nc3cc(Cl)ccc3o2)C1	-1.4%[88.5 µM]	0.5%[174 µM]	i	6.8%[70.6 µM]	-8.9%[172 µM]
Cc1cnc(C2CCC2)n1CC1CCN(C(=O)C(C)c2ccccc2)CC1 (stereo not given)	i	-8.3%	i	2.2%	?
COCC(=O)N1CC[C@H](c2nc3ccc(C(F)(F)F)cc3[nH]2)C1	i	-13.0%[138 µM]	i	-2.0%[70.6 µM]	-0.1%[172 µM]
CC(=O)N1CCC(C2CCN(Cc3ccc(C#N)cc3)C2)CC1 (stereo not given)	-4.4%	-18.3%	i	2.6%	-19.8%
N#Cc1cccc(CN2CCc3nc(C(=O)NCCOc4ccccc4)oc3CC2)c1	-3.6%[88.5 µM]	?	i	?	?
COc1ccccc1CNC[C@@H]1C=C(C)[C@H](Cc2nc3c(C)cccc3[nH]2)C[C@H]1C(C)C	-8.9%[88.5 µM]	25.1µM*	i	?	?
O=C1[C@@H]2C[C@@H](CN2C2CCC2)Oc2ccccc2N1Cc1ccc(OC(F)(F)F)cc1	-9.9%[88.5 µM]	39.8µM*	i	-29.1%[70.6 µM]	70.8µM*
CN(C)C[C@@H]1CN(c2ccccn2)C[C@H]1NC(=O)c1cnco1	?	-9.0%	i	-1.0%	2.9%
CC1=CC2/C=C(\C)CCC3OC(C)(C)OC3CCC(=O)C23C(=O)NC(CC(C)C)C3C1C (stereo not given)	i	.	.	.	.
COCc1ncc(C)n1CCNC(=O)c1ccoc1	i	i	i	2.0%	5.1%
COc1cc(F)ccc1-c1cc(C(=O)NCc2ccnc(N)c2)c2c(c1)ncn2C	-8.0%[88.5 µM]	?	?	-13.2%[70.6 µM]	?
C[S+](=O)([O-])c1ccc(-c2ncc3c(n2)OCCN(c2ccccc2)C3=O)cc1	i	?	?	3.3%[70.6 µM]	?
Cc1ccccc1NC(=O)c1cnc2c(c1)N(C(=O)CCc1ccccc1)CCC2	-11.5%[88.5 µM]	-21.4%[138 µM]	i	?	100µM*
Fc1ccc(-c2noc([C@@H]3Cc4nc[nH]c4CN3CCCc3ccccc3)n2)cc1Cl	-25.3%	?	?	-12.3%	?
CN(Cc1ccc(F)cc1)Cc1cnc(S(C)(=O)=O)n1CCCc1ccccc1	-23.0%	?	i	0.0%	20µM*
CN1CCC2(Cc3ccccc3CN(C(=O)CN)C2)C1 (stereo not given)	i	i	.	.	-1.2%[172 µM]
O=C(N[C@H]1CCN2C(=O)c3cc(-c4ccccc4)ccc3NC(=O)[C@H]12)c1cccc(F)c1	-15.4%[88.5 µM]	?	?	-17.6%[70.6 µM]	89.1µM*
Cc1nn2c(c1-c1ccccc1OCc1ccccc1)N(C(=O)Cc1ccccc1)CCC2	-4.3%[88.5 µM]	44.7µM*	i	?	79.4µM*
Oc1ccc(-c2cc3c(cn2)CN(Cc2ccccc2)CCN3)cc1F	0.1%[88.5 µM]	?	25.1µM*	-2.1%[70.6 µM]	?
